This note sets out measurements from PubChem BioAssay (NCATS).

Inconclusive results are not listed. The source made the active and inactive calls. Calls come from the whole dose curve.
Potency is the fitted concentration of half-maximal effect.

This assay is described as follows: Primary qHTS to identify inhibitors of SARS-CoV-2 cell entry (AID 1645846). Note: nearly all actives have a fitted effect of over 45% in size. The note with it: SARS-CoV-2 pseudovirus cell entry assay, luminescence; activity change, negative = inhibition: at 57.1 µM (top of the series) unless noted. The gist of the method: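 HEK293-ACE2 (Expi293F, stable hACE2), 1500 cells/well, o/n 37C; cpd 23 nL pin, 1 h; MLV-PP w/ SARS-CoV-2-S (Wuhan-Hu-1, Δ19 C-term); 48 h 37C; Bright-Glo luminescence; normalized vs S-PP and bald PP.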
For the molecule `CC(C)C[C@H]1C(=O)N2CCC[C@H]2[C@]2(O)O[C@](NC(=O)[C@@H]3C=C4c5cccc6[nH]c(Br)c(c56)CC4N(C)C3)(C(C)C)C(=O)N12` (some centres not stated), the Potency is 22.4 µM (active).

For the molecule `CC[C@@H](C(=O)[C@@H](C)[C@@H](O)[C@H](C)CCc1ccc(C)c(O)c1C(=O)O)[C@H]1O[C@](CC)([C@H]2CC[C@](O)(CC)[C@H](C)O2)C[C@@H]1C`, the Potency was 5.01 µM (active).

Consider `CC(C)(C)NCC(O)COc1ccccc1C1CCCC1` (configuration not stated), for which the Potency was 10 µM (active). The same measure, in the same setting: with `CCCCCCCC(=O)CC[C@@H]1[C@@H](C/C=C\CCCC(=O)OC(C)C)[C@@H](O)C[C@H]1O` the figure was 25.1 µM (active).

Consider `O=C1[C@@H]2[C@H]3CC[C@H](C3)[C@@H]2C(=O)N1C[C@@H]1CCCC[C@H]1CN1CCN(c2nsc3ccccc23)CC1`, for which the Potency is 31.6 µM (active). On the same count and under the same terms, for `Cc1cncc(CN2CCC(=C3c4ccc(Cl)cc4CCc4cccnc43)CC2)c1` the value was 12.6 µM (active). Take `C=CC[C@@H]1/C=C(\C)C[C@H](C)C[C@H](OC)[C@H]2O[C@@](O)(C(=O)C(=O)N3CCCC[C@H]3C(=O)O[C@H](/C(C)=C/[C@@H]3CC[C@@H](O)[C@H](OC)C3)[C@H](C)[C@@H](O)CC1=O)[C@H](C)C[C@@H]2OC`: the outcome was inactive. As for `CCN1CCN(Cc2ccc(Nc3ncc(F)c(-c4cc(F)c5nc(C)n(C(C)C)c5c4)n3)nc2)CC1`, the Potency was 10 µM (active). Regarding `CCOC(=O)Oc1c(OC)cc(C(=O)O[C@@H]2C[C@@H]3CN4CCc5c([nH]c6cc(OC)ccc56)[C@H]4C[C@@H]3[C@H](C(=O)OC)[C@H]2OC)cc1OC`, the Potency was 22.4 µM (active). For `CC(=O)c1ccc2c(c1)N(CCCN1CCN(CCO)CC1)c1ccccc1S2`, the activity change, negative = inhibition is -25.7%. The same measure, in the same setting: for `CC(=O)O[C@]1(C(C)=O)CC[C@H]2[C@@H]3C=C(C)C4=CC(=O)CC[C@@H]4[C@H]3CC[C@@]21C` the value was -20%; for `CCCCCCC(COC(=O)c1cccnc1)(COC(=O)c1cccnc1)COC(=O)c1cccnc1`, -17.5%. Take `CNS(=O)(=O)CC1CCC(N(C)c2ncnc3[nH]ccc23)CC1` (configuration not stated): the call was inactive. The same measure, in the same setting: with `O=C(O)c1ccc2nc(-c3cc(Cl)cc(Cl)c3)oc2c1` the entry was “inactive”.

As to `CCCN1C[C@H](C)[C@@H](O)[C@](C)(O)[C@@H](CC)OC(=O)[C@H](C)[C@@H](O[C@H]2C[C@@](C)(OC)[C@@H](O)[C@H](C)O2)C(C)[C@@H](O[C@@H]2O[C@H](C)C[C@H](N(C)C)[C@H]2O)[C@](C)(O)C[C@H]1C` (some centres not stated), the Potency was 11.2 µM (active).

Turning to `CO[C@H]1/C=C\O[C@@]2(C)Oc3c(C)c(O)c4c(O)c(c5c(c4c3C2=O)=NC2(CCN(CC(C)C)CC2)N=5)NC(=O)/C(C)=C\C=C/[C@H](C)[C@H](O)[C@@H](C)[C@@H](O)[C@@H](C)[C@H](OC(C)=O)[C@@H]1C`, the activity change, negative = inhibition was -26.3%. Regarding `[2H]C([2H])([2H])C(O)([C@@H](C)/C=C/[C@@H](C)[C@H]1CC[C@H]2/C(=C/C=C3C[C@@H](O)C[C@H](O)C3)CCC[C@]12C)C([2H])([2H])[2H]`, the activity change, negative = inhibition was -60.1%.
